Records with an inconclusive call do not appear. Activity calls are given as the source filed them. Unless noted, calls follow the shape of the dose curve; as a rule, active = well fitted curve in the direction sought with a large enough effect; inconclusive = small, poorly fitted or top-dose-only effect, or another doubt; inactive = no such curve, though single readings can be large; an effect the other way counts as inactive or inconclusive.

The target of experiment [1] is Cytochrome P450 3A4 (Homo sapiens) (UniProt P08684). Briefly: qHTS Assay for Inhibitors and Substrates of Cytochrome P450 3A4 (AID 884). Also: % is scaled to controls: 0 for no effect and ±100 for the full control effect; nearly all actives have a fitted effect of over 50% in size. In short, it runs like this: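 20 nM human CYP3A4 with 25 uM Luciferin-PPXE (at KM) in 200 mM KPO4, preincubated 10 min with compound; NADPH regeneration started a 60 min RT reaction. Luciferin detected by luminescence, normalized to 57 uM ketoconazole as full inhibition.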

Experiment [2] is described as follows: Confirmation and Secondary Assay for Modulators of Hemoglobin Beta Chain Splicing at IVS2 654 locus (AID 910).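 Also: HeLa cells stably carrying EGFP split by mutant beta-globin IVS2-654 intron; % of control where 0% means no effect.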 A digest of the protocol:
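HeLa cells stably expressing EGFP interrupted by β-globin IVS2-654 intron, seeded overnight in Opti-MEM/2% FCS, then treated 2 days at 37 °C. Restored splicing read as total peak GFP intensity per well by laser scanning cytometry (488 nm excitation, 500–520 nm emission); 500 nM antisense PNA as control.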

The nature of experiment [3]: Confirmation and Secondary Assay for Modulators of Hemoglobin Beta Chain Splicing at IVS2 705 locus (AID 930).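 Also: HeLa cells stably expressing the EGFP-705 splicing reporter; GFP fluorescence per well restored by corrected splicing of the IVS2-705 intron in EGFP; % of control where 0% means no effect.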 In short, it runs like this: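 HeLa cells stably carrying EGFP interrupted by mutant beta-globin intron 2 (IVS2-705) treated 2 days at 37C with compound; 500 nM antisense PNA as control. Correct splicing read as total peak GFP intensity per well by laser-scanning cytometry.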

Experiment [4] in a line: qHTS Assay for Lipid Storage Modulators (AID 1519; calls by dose curve; as to activity change, negative = inhibition: % is scaled to controls: 0 for no effect and ±100 for the full control effect). The settings on record: Drosophila S3 cells, BODIPY lipid droplet/cell ratio, laser cytometry, cells loaded with oleic acid; for activity change, negative = inhibition: at 57.5 µM (top of the series). A digest of the protocol: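 Cells seeded at 5,000 per well were treated with compounds over a concentration series and loaded with oleic acid (400 uM, as added). Lipid droplet fluorescence (488 nm excitation, 500-530 nm channel) was read by laser-scanning cytometry and normalized to 20 uM Triacsin C.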
In general terms: In qHTS, concentration-response curves come from the screen itself.

Experiment [5] addresses Ubiquitin carboxyl-terminal hydrolase 1 (Homo sapiens) (UniProt O94782). Briefly: Inhibitors of USP1/UAF1: Pilot qHTS (AID 504865).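 Also: rhodamine fluorescence freed from ubiquitin-rhodamine substrate followed over time; top concentration of the series differs between compounds; % is scaled to controls: 0 for no effect and ±100 for the full control effect; nearly all actives have a fitted effect of over 35% in size.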 In short, it runs like this: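 Enzyme-free wells gave the negative control, while test wells held 1nM USP1/UAF1 preincubated with compound for 15 min at room temperature. Ub-Rho at 150nM final started the reaction, and fluorescence at 480/540 nm was recorded kinetically.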

Setting [6] is: measured here: cell count channel max response.
Setting [7] is: measured here: lipid channel max response.

Chain of Cytochrome P450 3A4 (Homo sapiens) (P08684 whole entry, looked up): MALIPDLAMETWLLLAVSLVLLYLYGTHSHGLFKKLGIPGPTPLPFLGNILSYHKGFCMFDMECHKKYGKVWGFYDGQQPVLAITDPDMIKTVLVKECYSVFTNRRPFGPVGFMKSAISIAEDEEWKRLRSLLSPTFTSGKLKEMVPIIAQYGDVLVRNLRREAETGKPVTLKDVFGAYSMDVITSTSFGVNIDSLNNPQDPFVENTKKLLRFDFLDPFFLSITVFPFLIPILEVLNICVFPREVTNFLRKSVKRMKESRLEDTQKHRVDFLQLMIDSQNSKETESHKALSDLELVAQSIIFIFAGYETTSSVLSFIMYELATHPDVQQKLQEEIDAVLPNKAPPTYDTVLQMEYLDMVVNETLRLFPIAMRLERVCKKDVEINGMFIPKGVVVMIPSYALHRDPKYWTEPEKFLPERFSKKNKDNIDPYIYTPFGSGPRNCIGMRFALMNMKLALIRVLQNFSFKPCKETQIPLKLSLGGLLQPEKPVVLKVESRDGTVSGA
Chain of Ubiquitin carboxyl-terminal hydrolase 1 (Homo sapiens) (O94782 whole entry, looked up): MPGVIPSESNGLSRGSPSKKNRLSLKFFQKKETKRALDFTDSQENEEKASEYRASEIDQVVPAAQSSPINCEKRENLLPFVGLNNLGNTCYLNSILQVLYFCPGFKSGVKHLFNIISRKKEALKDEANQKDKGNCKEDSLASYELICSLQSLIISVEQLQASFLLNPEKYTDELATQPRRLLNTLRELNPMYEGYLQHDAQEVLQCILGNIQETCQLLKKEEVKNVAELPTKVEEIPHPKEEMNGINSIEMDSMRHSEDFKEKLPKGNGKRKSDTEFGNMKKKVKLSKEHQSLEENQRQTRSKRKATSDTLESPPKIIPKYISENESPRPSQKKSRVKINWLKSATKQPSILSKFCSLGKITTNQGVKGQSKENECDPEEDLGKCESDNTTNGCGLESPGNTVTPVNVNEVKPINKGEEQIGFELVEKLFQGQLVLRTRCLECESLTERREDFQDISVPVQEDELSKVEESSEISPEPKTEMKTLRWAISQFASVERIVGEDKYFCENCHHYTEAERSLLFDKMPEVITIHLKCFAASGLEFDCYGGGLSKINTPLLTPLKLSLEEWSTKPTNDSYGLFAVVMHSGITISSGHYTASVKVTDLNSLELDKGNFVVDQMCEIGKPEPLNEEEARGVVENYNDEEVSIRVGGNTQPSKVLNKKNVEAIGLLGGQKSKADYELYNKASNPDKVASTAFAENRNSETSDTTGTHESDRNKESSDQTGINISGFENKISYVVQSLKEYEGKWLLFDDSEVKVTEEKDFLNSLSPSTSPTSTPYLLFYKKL

Take `CCC(C)C(NC)C(=O)O` (stereo not given): the Potency entry in experiment [1], in experiment [2], in experiment [3] and in experiment [5] was “inactive” in each case. In experiment [4], the activity change, negative = inhibition is 5.09% (inactive). The max response amounted to 17.4% in experiment [4] (setting [6]) and 24.1% in experiment [4] (setting [7]).

As to `O=C(O)c1ccc2c(c1)OCO2`, the Potency entry in experiment [1], in experiment [2], in experiment [3] and in experiment [5] was “inactive” each time. In addition, the activity change, negative = inhibition in experiment [4] is 6.55% (inactive). Besides, the figures for the max response in experiment [4] (setting [6]) and in experiment [4] (setting [7]) were 14.4% and 22.7%, respectively.

On to `O=c1cc(-c2ccccc2O)oc2cc(O)ccc12`, for which the Potency entry in experiment [1], in experiment [2], in experiment [3] and in experiment [5] was “inactive” in each case. For the same compound, the activity change, negative = inhibition in experiment [4] was 8.08% (inactive). The max response in experiment [4] (setting [6]) was found to be 28.6%; in experiment [4] (setting [7]) it was 40%.

Turning to `CCCCCC1C(=O)CCC1CC(=O)O` (stereo not given), the Potency result in experiment [1], in experiment [2], in experiment [3] and in experiment [5] was “inactive” in each case. For the same compound, in experiment [4], the activity change, negative = inhibition is 5.46% (inactive). The figures for the max response in experiment [4] (setting [6]) and in experiment [4] (setting [7]) were 21.6% and 28.3%, respectively.

Turning to `CCC(C(N)=O)c1ccccc1` (stereo not given), the Potency entry in experiment [1], in experiment [2], in experiment [3] and in experiment [5] was “inactive” each time. Besides, the activity change, negative = inhibition in experiment [4] is 9.01% (inactive). In addition, the max response in experiment [4] (setting [6]) amounted to 9.46%; in experiment [4] (setting [7]), 21.9%.

As to `CC12CCC3C(CC3(C)C)C(C)(CCC1=O)O2` (stereo not given), the Potency entry in experiment [1], in experiment [2], in experiment [3] and in experiment [5] was “inactive” in each case. In experiment [4], the activity change, negative = inhibition is 8.76% (inactive). Moreover, the max response came out at 19% in experiment [4] (setting [6]) and 26.9% in experiment [4] (setting [7]).

With `CCC(C(=O)O)c1ccccc1` (stereo not given), the Potency entry in experiment [1], in experiment [2], in experiment [3] and in experiment [5] was “inactive” each time. In addition, the activity change, negative = inhibition in experiment [4] is 0.321% (inactive). Also, the max response was found to be 8.63% in experiment [4] (setting [6]) and 10.3% in experiment [4] (setting [7]).

For `CC(C)=CC1C(C(=O)O)C1(C)C` (stereo not given), the Potency result in experiment [1], in experiment [2], in experiment [3] and in experiment [5] was “inactive” in each case. Further, the activity change, negative = inhibition in experiment [4] was 7.47% (inactive). Moreover, the max response in experiment [4] (setting [6]) is 18%; in experiment [4] (setting [7]), 29.9%.

With `CC1(C)Oc2ccc3ccc(=O)oc3c2CC1O` (stereo not given), the Potency entry in experiment [1], in experiment [2], in experiment [3] and in experiment [5] was “inactive” throughout. The activity change, negative = inhibition in experiment [4] is -1.55% (inactive). Moreover, the max response in experiment [4] (setting [6]) stood at 16%; in experiment [4] (setting [7]) it was 13.9%.

For the compound `CC1(C)CC2C1CC[C@]1(C)CCC3C(C(=O)O)CC(=O)O[C@]32C1` (stereo not given in full), the Potency entry in experiment [1], in experiment [2], in experiment [3] and in experiment [5] was “inactive” throughout. Further, the activity change, negative = inhibition in experiment [4] was 3.56% (inactive). In addition, the max response in experiment [4] (setting [6]) stood at 4.93%; in experiment [4] (setting [7]) it was 10.6%.

For `C=C(C)C1CC=C(CO)CC1` (stereo not given), the Potency entry in experiment [1], in experiment [2], in experiment [3] and in experiment [5] was “inactive” in each case. The activity change, negative = inhibition in experiment [4] was 0.669% (inactive). Besides, the max response was -1.53% in experiment [4] (setting [6]) and 1.38% in experiment [4] (setting [7]).

Turning to `Nc1nc(O)c2ncn([C@H]3CC[C@@H](CO)O3)c2n1`, the Potency result in experiment [1], in experiment [2], in experiment [3] and in experiment [5] was “inactive” each time. The activity change, negative = inhibition in experiment [4] was 7.72% (inactive). Further, the max response in experiment [4] (setting [6]) is -2.43%; in experiment [4] (setting [7]), 2.95%.

On to `CCCCCC(CC(=O)O)C(=O)O` (stereo not given), for which the Potency result in experiment [1], in experiment [2], in experiment [3] and in experiment [5] was “inactive” in each case. Besides, the activity change, negative = inhibition in experiment [4] is 12.5% (inactive). For the same compound, the values for the max response in experiment [4] (setting [6]) and in experiment [4] (setting [7]) were 21.4% and 35.2%, respectively.

As to `CC1CC[C@@]2(OC1)OC1CC3C4CC[C@H]5CC(O)CC[C@@]5(C)C4CC[C@]3(C)C1C2C` (stereo not given in full), the Potency entry in experiment [1], in experiment [2], in experiment [3] and in experiment [5] was “inactive” in each case. For the same compound, the activity change, negative = inhibition in experiment [4] was 2.03% (inactive). Moreover, the max response in experiment [4] (setting [6]) came to 27.2%; in experiment [4] (setting [7]), 29.7%.

Turning to `CC1CCC2(OC1)OC1CC3C4CC[C@@H]5CC(O)CC[C@@]5(C)C4CC(=O)[C@]3(C)C1C2C` (stereo not given in full), the Potency entry in experiment [1], in experiment [2], in experiment [3] and in experiment [5] was “inactive” each time. Also, the activity change, negative = inhibition in experiment [4] is 9.56% (inactive). For the same compound, the max response in experiment [4] (setting [6]) is 0.354%; in experiment [4] (setting [7]) it was 13.1%.

As to `Nc1nc2[nH]c(=O)c(=O)[nH]c2c(=O)[nH]1`, the Potency entry in experiment [1], in experiment [2], in experiment [3] and in experiment [5] was “inactive” throughout. The activity change, negative = inhibition in experiment [4] was 4.12% (inactive). The figures for the max response in experiment [4] (setting [6]) and in experiment [4] (setting [7]) were 1.82% and 6.32%, respectively.

Regarding `CC(=O)OC1CCC2(C)C3CC(=O)C4(C)C(CC5OC6(CCC(C)CO6)C(C)C54)C3CC[C@H]2C1` (stereo not given in full), the Potency result in experiment [1], in experiment [2], in experiment [3] and in experiment [5] was “inactive” in each case. For the same compound, the activity change, negative = inhibition in experiment [4] is 5.04% (inactive). Moreover, the max response is 11.2% in experiment [4] (setting [6]) and 17.7% in experiment [4] (setting [7]).

With `CC(=O)OC1CC[C@@]2(C)C(CC[C@@]3(C)C2CC=C2C4CC(C)(C)CC[C@]4(C)CC[C@@]23C)C1(C)C` (stereo not given in full), the Potency entry in experiment [1], in experiment [2], in experiment [3] and in experiment [5] was “inactive” each time. The activity change, negative = inhibition in experiment [4] is 4.64% (inactive). In addition, the max response was 6.83% in experiment [4] (setting [6]) and 14% in experiment [4] (setting [7]).

On to `O=c1[nH]c(=O)n(C2CC(O)C(CO)O2)cc1C(F)(F)F` (stereo not given), for which the Potency result in experiment [1], in experiment [2], in experiment [3] and in experiment [5] was “inactive” each time. For the same compound, in experiment [4], the activity change, negative = inhibition is 3.87% (inactive). The max response was -2.79% in experiment [4] (setting [6]) and 3.03% in experiment [4] (setting [7]).

In the case of `CC(=O)OC/C=C(\C)CC/C=C(\C)CC/C=C(\C)CC/C=C(\C)CC/C=C(\C)CC/C=C(\C)CC/C=C(\C)CC/C=C(\C)CCC=C(C)C`, the Potency entry in experiment [1], in experiment [2], in experiment [3] and in experiment [5] was “inactive” each time. The activity change, negative = inhibition in experiment [4] is 1.76% (inactive). The results for the max response in experiment [4] (setting [6]) and in experiment [4] (setting [7]) were 7.11% and 8.78%, respectively.

Regarding `Nc1nc2c(nc(Cl)n2C2OC(CO)C(O)C2O)c(=O)[nH]1` (stereo not given), the Potency result in experiment [1], in experiment [2], in experiment [3] and in experiment [5] was “inactive” throughout. The activity change, negative = inhibition in experiment [4] is 3.5% (inactive). Further, the max response was 20% in experiment [4] (setting [6]) and 24.4% in experiment [4] (setting [7]).

For `CNC1C(O)[C@@H]2OC(O[C@@H]3C(O)C(O)C(N)C[C@H]3N)C(N)C[C@H]2O[C@H]1O[C@@H]1OC(CO)C(N)C(O)C1O` (stereo not given in full), the Potency result in experiment [1], in experiment [2], in experiment [3] and in experiment [5] was “inactive” each time. Moreover, the activity change, negative = inhibition in experiment [4] was 6.47% (inactive). Moreover, the max response in experiment [4] (setting [6]) turned out to be 16.9%; in experiment [4] (setting [7]), 24.6%.

For the compound `COc1cc(O)ccc1C(C)=O`, the Potency result in experiment [1], in experiment [2], in experiment [3] and in experiment [5] was “inactive” throughout. The activity change, negative = inhibition in experiment [4] was 7.68% (inactive). The max response in experiment [4] (setting [6]) is 24.4%; in experiment [4] (setting [7]), 34.1%.

Turning to `CCC(CO)NCCNC(CC)CO` (stereo not given), the Potency entry in experiment [1], in experiment [2], in experiment [3] and in experiment [5] was “inactive” throughout. The activity change, negative = inhibition in experiment [4] is -3.77% (inactive). For the same compound, the max response was found to be 8.09% in experiment [4] (setting [6]) and 6.63% in experiment [4] (setting [7]).

With `Nc1ncnc2c1[nH]c(=O)n2C1OC(CO)C(O)C1O` (stereo not given), the Potency result in experiment [1], in experiment [2], in experiment [3] and in experiment [5] was “inactive” in each case. Besides, the activity change, negative = inhibition in experiment [4] is -0.198% (inactive). For the same compound, the max response in experiment [4] (setting [6]) was determined as 11.6%; in experiment [4] (setting [7]), 24.7%.
